Data published in PubChem BioAssay (NCATS).
Inconclusive results are not listed. A call without a number means that no potency is given here. Active and inactive are the calls of the source. Calls come from the whole dose curve; as a rule, active = well fitted curve in the direction sought with a large enough effect; inconclusive = small, poorly fitted or top-dose-only effect, or another doubt; inactive = no such curve, though single readings can be large; an effect the other way counts as inactive or inconclusive.

Assays:
[1] = P-glycoprotein substrates identified in KB-3-1 adenocarcinoma cell line, qHTS therapeutic library screen (AID 1346986); note: nearly all actives have a fitted effect of over 60% in size;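 note: potency is for cytotoxicity meaning loss of cell viability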
Summary of the method: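 Cells seeded 500/well in DMEM/10% FCS; compounds pinned in dose-response; 72 h incubation; CellTiter-Glo added, 5 min, luminescence. KB-8-5-11 run ±tariquidar to test reversal of P-gp resistance.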

[2] = P-glycoprotein substrates identified in KB-8-5-11 adenocarcinoma cell line, qHTS therapeutic library screen (AID 1346987); note: nearly all actives have a fitted effect of over 65% in size
Summary of the method: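 Steps: plate 500 KB-8-5-11 cells/well in DMEM + 10% FCS (colchicine removed); pin compounds in dose-response; incubate 72 h, 37 degree C, 5% CO2; add CellTiter-Glo, 5 min; read luminescence.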
Potency is the fitted concentration of half-maximal effect.

SMILES	Potency [1]	Potency [2]	outcome [1]	outcome [2]
O=C(c1ccc2nccnc2c1)N1CCCCC1	inactive	inactive	–	–
CC1(c2nc3c(C(N)=O)cccc3[nH]2)CCCN1 (configuration not stated)	inactive	inactive	–	–
CC(C)c1ccc(CO)cc1O[C@@H]1O[C@H](CO)[C@@H](O)[C@H](O)[C@H]1O	inactive	inactive	–	–
Cc1ccc(-c2ccc3c(ccc4sc5c(c43)NC[C@@H](C)NC5=O)n2)cn1	inactive	inactive	–	–
CC1(C)C[C@H](O)C[C@@]2(C)OC(=O)C=C12	inactive	inactive	–	–
O=C(O)/C=C/c1ccc(O)c(O[C@@H]2O[C@H](CO)[C@@H](O)[C@H](O)[C@H]2O)c1	inactive	inactive	–	–
CCN1CCN(Cc2ccc(NC(=O)c3ccc(C)c(NC(=O)c4cncc(-c5cccs5)c4)c3)cc2C(F)(F)F)CC1	2.06 µM (active)	7.31 µM (active)	–	–
COc1cc2c(cc1O)[C@H](c1ccc(O[C@@H]3O[C@H](CO)[C@@H](O)[C@H](O)[C@H]3O)c(OC)c1)[C@@H](CO)[C@](O)(CO)C2	inactive	inactive	–	–
Cc1cc(Cl)ccc1COc1ccnn1-c1cc(C(=O)O)ccn1	inactive	inactive	–	–
CC1C(OC(=O)c2ccccc2)C(O)C2C(C(=O)O)=COC(OC3OC(CO)C(O)C(O)C3O)C12 (configuration not stated)	inactive	inactive	–	–
CC1(C)CC[C@@]2(C(=O)O[C@@H]3O[C@H](CO)[C@@H](O)[C@H](O)[C@H]3O)C(C1)C1=CCC3[C@@]4(C)CC[C@@H](O[C@@H]5O[C@H](C(=O)O)[C@@H](O[C@@H]6OC[C@@H](O)[C@H](O)[C@H]6O)[C@H](O[C@@H]6OC[C@](O)(CO)[C@H]6O)[C@H]5O)C(C)(C)C4CC[C@@]3(C)[C@]1(C)C[C@H]2O (some centres not stated)	–	–	inactive [at 9.29 µM]	inactive [at 9.29 µM]
